# Pf Dd2 growth = Plasmodium falciparum Dd2 growth inhibition. P. falciparum Dd2 growth, SYBR Green, 72 h. Potency, µM (series often up to 28.9 µM), inactives show at the top dose activity, negative = inhibition, usual class: inhibitors. hit rate 4.3% among 120,000. AID 1347417; active means well fitted inhibition curve with a large enough effect;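 further: plate controls were DMSO vehicle for no effect and reference drug for full effect; nearly all actives have a fitted effect of over 65% in size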
#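 Readout: SYBR Green fluorescence, 485 nm excitation, 535 nm emission, after ~16 h lysis at 37C. Before that, Dd2-infected red cells (2.5% hematocrit) grew 72 h with compound, 29 uM top final concentration.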
# * = called active by the depositor; i = inactive; [ ] = dose if it differs, or a comment. Many of the other results were omitted from the sample, so hits are more common in it than they were. Potency means the concentration at half of the fitted maximal effect.
SMILES,Pf Dd2 growth
O=C(N[C@@H](Cn1cc(Cl)c(=O)[nH]c1=O)C(=O)O)C1CC1,17%[44.1 µM]
CCOc1ccccc1C1NC(=O)N(CC(=O)Nc2ccc(F)c(Cl)c2)C2=C1C(=O)OC2 (configuration not stated),-10%
Cc1nc2ccccc2n1CC(O)COc1ccc(C(=O)O)cc1 (configuration not stated),17%
CNC(=O)c1ccc2c(c1)N(Cc1ccccc1Cl)C(=O)c1ccccc1S2,i
CN1C(=O)N(C)C2(CCN(CCOc3ccc(F)cc3)C2)C1=O (configuration not stated),-3%
Cc1ccc(NC(=O)Cn2c(N3CCC(C)CC3)nc(C)cc2=O)c(C)c1,i
CCN(CC)CCOC(=O)c1ccc(Nc2c3c(nc4ccccc24)CCC3)cc1,7.1µM*
COCCN1C(=O)CCC2(C(=O)Nc3cc(OC)cc(OC)c3)CCCC=C12 (configuration not stated),i
COc1ccc(CCNC(=O)c2cnn(-c3ccc(F)cc3)c2C2CCN(C(=O)OC(C)(C)C)CC2)cc1OC,7.9µM*
CCCCCSc1nnc2c(n1)[nH]c1c(C)cccc12,4µM*
COc1ccc(-c2nc(C(C)C)nc3c2CCN(C(=O)NC2CCCC2)CC3)cc1,-3%
CCOc1ccc(NC(=O)c2cc3cc4cc(OC)ccc4nc3s2)cc1,-2%
Cc1ccccc1C(=O)N1C(C(=O)NC(C)C)COC12CCN(C(=O)c1ccc(Cl)cc1)CC2 (configuration not stated),i
Cc1cc(C)c(NC(=O)Cn2c(=O)n(Cc3ccc(C(=O)NCc4ccc5c(c4)OCO5)cc3)c(=O)c3ccccc32)c(C)c1,i
COc1cc(C2c3c(oc4ccc(C)cc4c3=O)C(=O)N2Cc2ccc(F)cc2)ccc1O (configuration not stated),-5%
Cc1cccc(C)c1NC(=O)c1cccc(CN2CCCC2C)c1 (configuration not stated),10µM*
Cc1ccccc1C(=O)Nc1sc2c(c1C(=O)NCc1ccco1)CCC(C(C)(C)C)C2 (configuration not stated),11µM*
CC(C)CNc1ccc2c(n1)C(C)(C(=O)NC1CC1)CN(Cc1ccccc1)C2 (configuration not stated),-19%[44.1 µM]
COC(=O)c1ccccc1NC(=O)c1sc2nc(C)cc(C)c2c1NC(=O)c1ccccc1OC,33%
COc1ccc(CCNC(=O)Cn2cccc2-c2nc(-c3ccc4c(c3)OCO4)no2)cc1OC,0%
CCOc1ccc(CCNC(=O)c2cc3c(=O)n(C)c4ccccc4c3s2)cc1OCC,i
COc1cc(C2c3c(-c4c(C)cc(C)cc4O)n[nH]c3C(=O)N2CCO)cc(OC)c1OC (configuration not stated),i
COc1ccc(N2CCN(CC(O)COc3ccc(C(C)(C)C)cc3)CC2)cc1 (configuration not stated),-6%
O=C(c1ccccc1OCC1CCCN(C2CCCC2)C1)N1CCCC1 (configuration not stated),i
Cc1noc(-c2cn(C3CCN(C(=O)c4ccccc4)CC3)nn2)n1,7%
SMILES,Pf Dd2 growth
OC1(c2csc(CN3CCN(c4ccccn4)CC3)n2)CCN(Cc2ccc(F)cc2)CC1,5µM*
O=C(Cc1cccc(F)c1)N1CCCC(c2nc(C3CCOCC3)no2)C1 (configuration not stated),21%
Cc1ccc(CCNC(=O)c2ccc3c(c2)N(Cc2ccc(F)cc2)CCS3)cc1,10%
CCC(CC)C(=O)NC[C@@H]1C=C(C)[C@H](Cc2nc3ccc(C(=O)OC)cc3[nH]2)C[C@H]1C(C)C,-1%
COc1ccc(-c2ccc3nc(-c4cc(F)cc(F)c4)oc3c2)c(OC)c1OC,4%
C[S+](=O)([O-])CCn1ncc2cc(OCC3CCN(CCC(F)(F)F)CC3)ccc21,i
CC(C)OCCCNC(=O)C1Cn2cccc2C(=O)N1Cc1ccccc1 (configuration not stated),9%
CC(C)N1CCN(C(=O)[C@@]23CCCC[C@H]2N(C)C(=O)CC3)CC1,4%
Cc1c(C(=O)OC2CCCCCC2)[nH]c2c1C(=O)CC(c1ccccc1Cl)C2 (configuration not stated),10µM*
Cc1ccc(C)c(Cn2nnc(C(=O)NCc3ccc(Cl)cc3Cl)c2N)c1,4.5µM*
COc1ccc(C2C(C(=O)Nc3ccc(Cl)cc3)=C(C)Nc3nc(SCc4cccc(C)c4)nn32)cc1OC (configuration not stated),8%
CN(C)c1ccc(CN2CCC(c3nc4ncccc4[nH]3)C2)cc1 (configuration not stated),-7%
O=C(NCc1cccnc1)c1nc(-c2ccc(F)cc2)c2ccccn12,-20%
CNC(=O)c1ccc(OC)c(-c2cc(N)nc3[nH]ccc23)c1,4%
COc1ccc(-c2nnc3n2CCN(C(=O)c2ccccc2Cl)C3)cc1,-29%
COC(=O)c1c(-c2ccc(Cl)cc2)noc1N1CCN(c2ccccc2F)CC1,30%
COC1CCOC2(CCN(C(=O)c3cccc(C)c3)CC2)C1 (configuration not stated),i
CNC(=O)[C@@H]1CN(S(=O)(=O)c2ccc3c(c2)CCC3)C[C@H]1c1nc(C)no1,35%
CC(=O)NC1CC2(CCN(C(=O)Cc3ccc(O)cc3)CC2)c2ccccc21 (configuration not stated),2%
CCOc1ccc(-c2nonc2NC(=O)c2ccco2)cc1,32%
COc1ccc(CNC(=O)[C@H]2O[C@H](CCN3CCN(c4ccccc4OC)CC3)CC[C@@H]2O)cc1,i
CCC(CC)C(=O)NC[C@H]1O[C@@H](CC(=O)N2CCN(c3ccc(F)cc3)CC2)[C@H](O)[C@@H]1O,-14%

# Screening data deposited in PubChem BioAssay by National Center for Advancing Translational Sciences (NCATS).
